High-throughput results from PubChem.
An excerpt weighted towards active compounds, which were near 3.8% of everything screened.
HepG2 viability: kills HepG2 cells in TGF-b inhibitor counter-screen | HepG2 CAGA-GFP viability, ATP luminescence, 18 h | Potency, µM (top dose mostly 46.1 µM), for inactives: top-dose activity change, negative = cytotoxicity, usual class: cytotoxic | 410,000 tested, 0.76% active | AID 588856
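CellTiter-Glo luminescence gave cytotoxicity after 18 hours at 37 degrees C. The cells were HepG2 CAGA-GFP in 1% FBS DMEM, stimulated with 500 pg/mL TGF-beta after compound addition. %Activity was normalised to no-cell wells (complete cell-killing) and DMSO (no toxicity), and curves were fitted and classified.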
HT1080NT lethal: kills 2HG-producing HT-1080-NT fibrosarcoma cells | HT-1080-NT fibrosarcoma viability, CellTiter-Glo ATP luminescence, 48 h | Potency, µM (titrated, usually from 46.1 µM), inactives show at the highest dose activity, negative = less viability, usual class: cytotoxic | 360,000 tested, 1.6% active | AID 686970;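 note: NT is the 2HG producing partner of a matched IDH1 knockdown line; 0% = DMSO-treated cells and -100% = media-only wells without cells; nearly all actives have a fitted effect of over 55% in size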
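Viability by CellTiter-Glo luminescence after 48 h compound exposure at 37C of HT-1080-NT cells (750/well, RPMI, 5% FBS). % activity scaled between DMSO wells and medium-only wells, then curve-fitted and categorized by curve class.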
HT1080 IDH1KD tx: toxicity to HT-1080 IDH1 knockdown cells (counter line) | HT-1080 IDH1 knockdown viability, ATP luminescence, 48 h | Potency, µM (highest dose often 46.1 µM), without a hit: top-dose activity, negative = toxicity, usual class: cytotoxic | 360,000 tested, 2% active | AID 686971;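 note: 0% = DMSO wells and -100% = cell-free medium wells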
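Luminescent ATP read-out (CellTiter-Glo, 10 min at room temperature) after 48 h compound exposure at 37 °C gave viability of IDH1-knockdown HT-1080 cells. Activity was normalised to DMSO and cell-free wells, then fitted as concentration-response curves.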
ATXN2 expr inh: inhibitors of ATXN2 expression. HEK-293 ATXN2-luciferase reporter, luminescence, 24 h. Potency, µM (titrated, usually from 57 µM), without a hit: at the highest dose activity change, negative = inhibition, actives largely listed as inhibitors. 360,000 tested, 0.72% active. AID 1745845; note: % is set by controls: 0 for no effect and ±100 for the full control effect; nearly all actives have a fitted effect of over 55% in size
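qHTS (up to 57 uM final) was run with 24 h compound exposure of reporter cells at 37 °C. Each well was multiplexed: SteadyGlo luminescence measured ATXN2-luciferase expression after a fluorogenic Gly-Phe-AFC viability readout (25 uM final).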
S2 tox: reduces viability in counter-screen for ATXN expression inhibitors; S2 cells (HEK-293 line with an ATXN2-luciferase reporter) viability, CellTiter-Fluor protease fluorescence, 24 h; Potency, µM (doses to about 56.7 µM), most hits filed as cytotoxic; 400,000 tested, 0.49% active; note: nearly all actives have a fitted effect of over 40% in size
TGFb SMAD3 inh: inhibitors of TGF-b signaling; HepG2 CAGA-GFP TGF-b/SMAD3 reporter, GFP fluorescence, 18 h; TGF-beta stimulated, 500 pg/mL final; Potency, µM (top dose mostly 46.1 µM), for inactives: at the top dose activity, negative = inhibition, usual class: inhibitors; 410,000 tested, 1.2% active; AID 588855; note: % is set by controls: 0 for no effect and ±100 for the full control effect; nearly all actives have a fitted effect of over 65% in size
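Per well, imaged GFP fluorescence of HEPG2 CAGA-GFP cells gives the signal; cells get compound, then TGF-beta (500 pg/mL final), 18 h at 37 degrees C; %Activity versus -TGF-beta and +DMSO controls.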
Starred values were filed as active, the others as inactive; i = inactive; u = inconclusive; x = not tested or not shown; [ ] = dose if it differs, or a comment. Calls come from the whole dose curve; as a rule, active = well fitted curve in the direction sought with a large enough effect; inconclusive = small, poorly fitted or top-dose-only effect, or another doubt; inactive = no such curve, though single readings can be large; an effect the other way counts as inactive or inconclusive. Potency is the fitted concentration of half-maximal effect.

SMILES	HepG2 viability	HT1080NT lethal	HT1080 IDH1KD tx	ATXN2 expr inh	S2 tox	TGFb SMAD3 inh
COc1ccc(-c2nnc(SCC(=O)Nc3cc(OC)ccc3OC)nc2-c2ccc(OC)cc2)cc1	-13.0%	x	x	x	x	10µM*
Cc1ccc(C(=O)/C=C/c2ccc(Br)cc2)o1	-27.0%	-21.6%	-9.4%	-20.8%	i	0.0%
O=C(CC1C[C@H](C(=O)N2CCOCC2)[C@@]2(CCC3CCCC3)c3[nH]c4ccccc4c3CCN2C1=O)NCc1cccc(C(F)(F)F)c1 (stereo partly drawn)	3.8%	15.7%	10.4%	2.0%	i	24.2%
Cc1cccc(N2CCN(C(=O)CN3C(=O)COc4ccc(S(=O)(=O)N5CCC(C)CC5)cc43)CC2C)c1 (stereo not drawn)	4.8%	x	x	-1.3%	i	-4.0%
CCCCC(=NCCc1c(C)[nH]c2ccc(OC)cc12)C1=C(O)CC(c2ccccc2)CC1=O (stereo not drawn)	5.4%	u	2.31µM*	1.3%	u	u
COc1ccc2sc3cccc(NCCN(C)C)c3c(=O)c2c1	2.8%	16.4µM*	16.4µM*	-7.8%	i	u
CCOC(=O)c1cocc1C(=O)O	1.58µM*	-0.2%	-6.4%	-6.2%	i	u
COC(=O)CSC1=C(C#N)C(c2ccc(C)o2)CC(=O)N1 (stereo not drawn)	-8.6%	u	7.31µM*	-26.7%	i	-15.7%
Fc1ccc(NC(=S)NNc2ncc(C(F)(F)F)cc2Cl)c(F)c1	-131.3%	u	16.4µM*	14.1µM*	i	u
O=C(c1cc([N+](=O)[O-])ccc1Cl)N1CCc2ccccc21	22.4%	-3.6%	-16.3%	-10.6%	i	u
Fc1cccc(/C=N/NC(=S)Nc2ccccc2Cl)c1	-15.9%	u	u	50.5%	i	u
CCN(c1cccc(C)c1)S(=O)(=O)c1cc(CN2C(=O)c3cccnc3C2=O)ccc1OC	11.2µM*	-1.5%	8.7%	2.3%	i	2.0%
Cc1cccc2c(N)c3c(nc12)CCCC3 (tested in a mixture with another compound)	-23.9%	2.5%	-3.9%	u	u	-27.2%
CCOc1cc(/C=C2\COc3ccccc3C2=O)ccc1OCC(=O)N(C)C	-80.5%	25.9µM*	23.1µM*	-26.8%	i	u
O=C(/C=C/Sc1ccccc1)c1ccc(Cl)cc1	11.2µM*	u	7.94µM*	u	x	8.91µM*
O/N=C(/CBr)c1ccc2ccccc2c1	0.3%	x	x	x	x	11.8%
COc1cc(C2C3=C(Nc4ncnn42)c2ccccc2CC3)cc(OC)c1OC (stereo not drawn)	-9.1%	0.731µM*	0.731µM*	-19.1%	u	-33.1%
CCCCN(CCCC)CCNC(=O)c1cc(=O)[nH]c2ccc(S(=O)(=O)N3CCCCCC3)cc12	-22.2%	x	x	x	x	-18.6%
CCOc1cc(CNCC(C)C)cc(Cl)c1OCc1ccccc1	-16.9%	-22.4%	-20.0%	x	u	-19.9%
Cc1ccc2nc(-c3ccco3)c(Cc3ccccc3)n2c1	-15.2%	u	23.1µM*	4.2%	u	u
Cc1cccc(N2CCN(C(=O)c3ccnn3C)CC2)c1C	7.6%	-4.1%	0.3%	5.5%	i	0.1%
c1ccc(-c2nc(N3CCCCCC3)c3ccccc3n2)nc1	6.5%	-27.6%	u	u	11.2µM*	0.5%
CCCc1nc2ccccc2c(=O)n1/N=C/c1ccccc1O	-36.1%	u	u	14.3%	i	2.82µM*
CCn1c(/C=C/c2ccccc2)nc2ccccc21	-60.5%	u	u	55.9%	i	-0.9%
Nc1c(Br)cc(/C=C2\C=Cc3ccccc32)cc1Br	-35.7%	x	x	x	x	-27.9%
SMILES	HepG2 viability	HT1080NT lethal	HT1080 IDH1KD tx	ATXN2 expr inh	S2 tox	TGFb SMAD3 inh
Fc1ccc(NC(=S)N2CCCN(c3ccc(C(F)(F)F)cn3)CC2)c(F)c1	-39.8%	23.1µM*	u	x	i	u
Cc1c(Cl)ccc2sc(N3CCN(C(=O)C4CC4)CC3)nc12	-40.9%	x	x	0.0%	u	17.8µM*
COc1ccc(-c2[nH][nH]c(=O)c2NC(=O)c2ccccn2)cc1	-0.1%	23.5%	0.0%	5.1%	i	4.4%
COc1cc(=O)n2c(c1C(=O)NC(C)c1ccco1)CCN(C(=O)c1ccc3c(c1)OCCO3)CC2 (stereo not drawn)	x	x	x	x	i	x
COc1ccc(-c2cc(=O)n(-c3nc4ccccc4[nH]3)[nH]2)cc1	-45.1%	22.4µM*	u	-21.8%	u	-4.9%
COc1ccc(-n2nnnc2S(=O)(=O)Cc2ccc(C(=O)O)cc2)cc1	-5.7%	14.1µM*	7.94µM*	u	u	-17.4%
COc1ccccc1CNC(=O)C1CCCN(c2nc3ccccc3n3cccc23)C1 (stereo not drawn)	-23.5%	x	x	x	x	-8.6%
CC(=O)Nc1ccc(NC(=O)c2cc3c(=O)n(Cc4cccnc4)ccc3nc2C)cc1	17.8µM*	x	x	12.6%	i	-2.2%
COc1ccc(CN(CCC(c2ccc(F)cc2)C2CCOC(C)(C)C2)C(=O)c2ccco2)cc1 (stereo not drawn)	-32.7%	u	25.9µM*	-20.5%[11.3 µM]	i	u
COc1ccc(CNC(=O)COc2ccc(F)cc2)cc1	6.5%	11.0%	6.1%	1.8%	i	14.6%
C[C@H]1CN([C@@H](C)CO)C(=O)Cc2cc(NC(=O)CCC(F)(F)F)ccc2O[C@H]1CN(C)Cc1ccc(-c2ccccc2)cc1	17.8µM*	23.1µM*	20.6µM*	u	x	12.6µM*
Cc1cc(C)c(-n2c(SCCS(=O)(=O)c3ccc(F)cc3)n[nH]c2=O)c(C)c1	-10.2%	u	18.4µM*	6.1%	u	-11.5%
CNC(=O)c1cc(-c2cccs2)on1	-9.1%	x	x	x	x	u
CCOC(=O)N1CCc2c(sc(NCc3cccs3)c2C(=O)Nc2cc(OC)ccc2OC)C1	-0.1%	x	x	x	x	u
CCOc1ccc(-n2c(-c3ccc(Cl)cc3)c[n+]3c2SCC3)cc1	-27.6%	-10.3%	23.1µM*	u	i	-0.2%
CCOc1ccc(NC(=O)NC(CC)Cn2nnc3ccccc3c2=O)cc1 (stereo not drawn)	-13.3%	x	x	-7.9%	i	u
